The list is not random: actives were taken first. Their share in the collection is about 12%.
Ins promoter up – MIN6 insulin promoter up-regulation. MIN6 insulin promoter-GFP reporter, high-content imaging; hits give high values. z-score at 5 µM. 190,000 tested, 0.3% active. AID 1625;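 active means z-score above 3 at 5 µM with at least 500 cells counted in the well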
Lmaj promast – reduces viability of Leishmania major promastigotes | resazurin fluorescence viability | inhibition, % at 10 µM | 200,000 tested, 9% active; in the data active means inhibition above about 50%;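 further: promastigotes grown with compound for 44 hours at 28 °C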
Insulin prom inh – TRM-6 insulin promoter activity inhibition; inhibition, % at 2 µM; 130,000 tested, 0.9% active; TRM-6 cells (human fetal islet line), insulin promoter-eGFP reporter, imaging; reporter expression induced with tamoxifen;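 active means inhibition above the mean plus 3 SD, with well images judged a real hit on visual review, cut at about 60% in these data, passing the limit was not always enough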
KCC2 mod – KCC2 (human) Cl- transport modulation. Q9H2X9. KCC2 cells, thallium flux FluoZin-2 fluorescence. B-score of Tl+ flux slope (higher = more flux/activation; lower = inhibition) at 10 µM. 190,000 tested, 2.2% active. AID 1456;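 active means thallium flux slope and its plate-corrected score both differing from the plate sample mean at a set confidence after two filtering rounds, in either direction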;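 further: slope of fluorescence scaled to starting intensity during 10 to 20 s after thallium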
WT yeast gro inh – growth inhibition of WT yeast, mitochondrial fusion screen | inhibition, % at 10 µM | AID 1362 | mitochondrial fusion phenotypic screen, WT strain | 190,000 tested, 2.1% active; in the data active means inhibition above about 58%; tested in S. cerevisiae
ROMK primary – human ROMK K+ channel modulation, primary screen; P48048; Tet-inducible ROMK, thallium flux fluorescence; actives lie on both sides; B-score at 10 µM; 130,000 tested, 2% active; AID 1918;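 active means signal ratio slope over the read window, or its plate-corrected B-score, at least 3 SD from the plate mean, either direction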;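 further: B-score of the F/F0 ratio slope over 7 to 12 s after thallium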
Target sequence (P48048 whole entry, looked up): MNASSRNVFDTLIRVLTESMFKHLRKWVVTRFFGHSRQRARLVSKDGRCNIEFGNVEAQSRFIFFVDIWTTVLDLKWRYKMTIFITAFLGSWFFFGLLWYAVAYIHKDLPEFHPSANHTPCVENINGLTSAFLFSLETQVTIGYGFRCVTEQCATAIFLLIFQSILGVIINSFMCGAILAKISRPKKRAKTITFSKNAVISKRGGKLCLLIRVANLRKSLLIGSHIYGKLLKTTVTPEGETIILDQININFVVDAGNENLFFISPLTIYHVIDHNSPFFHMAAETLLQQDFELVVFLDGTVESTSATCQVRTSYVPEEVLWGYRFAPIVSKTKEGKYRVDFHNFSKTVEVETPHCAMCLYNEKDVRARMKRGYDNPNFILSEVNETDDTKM
Active calls of the source: *.

`CCOc1ccccc1N(CC(=O)Nc1ccc2c(c1)OCCO2)S(C)(=O)=O` gave Ins promoter up -1.3, Lmaj promast -1, Insulin prom inh 82* and WT yeast gro inh -11.
COC(=O)NC(NC(=S)Nc1ccc([N+](=O)[O-])cc1)C(Cl)(Cl)Cl (stereo not given) was read as Ins promoter up -0.8, Lmaj promast 99*, Insulin prom inh 46, KCC2 mod 1.4 and WT yeast gro inh -5.
`COc1ccc(Cn2c(C)ccc2C)cc1` gave Ins promoter up 1.3, Lmaj promast -8, Insulin prom inh 3, KCC2 mod 0.0027, WT yeast gro inh 17 and ROMK primary -1.
COc1ccc(NC(=S)N(CCc2nc3cc(C)c(C)cc3[nH]2)Cc2cccnc2)cc1 was read as Ins promoter up 0.91, Lmaj promast 90*, KCC2 mod -0.0052, WT yeast gro inh 15 and ROMK primary -0.057.
Screening CCCCNCCCOc1cccc(Cl)c1Cl returned Ins promoter up 0.05, Lmaj promast 100*, Insulin prom inh 3, KCC2 mod 0.66, WT yeast gro inh 2 and ROMK primary -0.83.
`COc1ccc(-c2n[nH]c(C)c2-c2cnn(-c3ccccc3)c2)c(O)c1C` gave Ins promoter up 0.28, Lmaj promast 67*, Insulin prom inh -7, KCC2 mod 0.21 and WT yeast gro inh 44.
`COc1ccc(C2C=C(c3ccc(C)c(C)c3)Nc3ncnn32)c(OC)c1OC` (stereo not given) gave Ins promoter up -0.51, Lmaj promast 80* and WT yeast gro inh 15.
Screening O=C(c1nc2ccccn2c1CN1CCC(Cc2ccccc2)CC1)N1CCCC1 returned Ins promoter up -0.62, Lmaj promast 69*, KCC2 mod -0.14, WT yeast gro inh 13 and ROMK primary -0.056.
`CCc1cc2c(NCC(=O)O)ncnc2s1` gave Ins promoter up 0.7, Lmaj promast -3, KCC2 mod 0.4 and WT yeast gro inh 0.
For C/C(=N\N1CCN(C)CC1)c1ccc(OC(F)F)cc1 the results were Ins promoter up 0.05, Lmaj promast -8, Insulin prom inh 75*, KCC2 mod 0.26, WT yeast gro inh 13 and ROMK primary 0.23.
Screening Cc1cccc(NCc2ccccc2O)c1 returned Ins promoter up -0.23, Lmaj promast -2, Insulin prom inh -110, KCC2 mod 0.38 and WT yeast gro inh -5.
O=C(COc1ccc(Cl)cc1Cl)NCCSc1ccc(Cl)cc1 was read as Ins promoter up 0.59, Lmaj promast 10, Insulin prom inh -6, WT yeast gro inh 27 and ROMK primary 0.34.
Screening COc1ccc(/C=C2\CCC/C(=C\C=N\N(C)C)C2=O)cc1 returned Ins promoter up -1.2, Lmaj promast 93*, Insulin prom inh -12, KCC2 mod -0.64, WT yeast gro inh 11 and ROMK primary 0.0031.
`COc1cccc(-n2c(CN3CCN(Cc4ccccc4)CC3)nc3ccc([N+](=O)[O-])cc3c2=O)c1` gave Ins promoter up -0.28, Lmaj promast 76*, Insulin prom inh 3, KCC2 mod -0.026, WT yeast gro inh -5 and ROMK primary -0.011.
For S=C(NCCNCc1ccccc1)NC1CCCCC1 the results were Ins promoter up -0.29, Lmaj promast 40, KCC2 mod -0.52, WT yeast gro inh 62* and ROMK primary 0.45.
`Nn1c(SCC(=O)N2CCCc3ccccc32)nnc1-c1ccc(Cl)cc1` gave Ins promoter up 0.55, Lmaj promast 2, WT yeast gro inh -2 and ROMK primary -0.56.
COc1ccc2cc3c(N)nn(C(=O)C4CCC(C(C)(C)C)CC4)c3nc2c1 (stereo not given) was read as Ins promoter up 0.03, Lmaj promast 35, Insulin prom inh 60*, KCC2 mod 0.13, WT yeast gro inh 92* and ROMK primary -0.036.
`COc1ccc2[nH]c(C)c(CCN(Cc3cccs3)C(=S)Nc3ccc(F)cc3)c2c1` gave Ins promoter up 0.77, Lmaj promast 40, KCC2 mod 0.62 and WT yeast gro inh 8.
For CCOC(=O)Cc1c(C)nc2cc(-c3ccc(Cl)cc3)[nH]n2c1=O the results were Ins promoter up 0.57, Lmaj promast -9, Insulin prom inh -250, KCC2 mod 1.2, WT yeast gro inh 3 and ROMK primary 0.082.
Screening COC(=O)c1cc(S(=O)(=O)n2nc(C)c(Br)c2C)c(Cl)cc1Cl returned Ins promoter up -0.68, Lmaj promast 89*, Insulin prom inh 29 and KCC2 mod 0.12.
`Cn1cc(C(=O)c2cccc(Cl)c2)cc1/C=N\O` gave Ins promoter up -0.17, Lmaj promast 15, KCC2 mod -1.5, WT yeast gro inh -2 and ROMK primary -1.9.
COc1ccc(-c2[nH]ncc2CN(CC2CCC(=O)N2)C(C)C)cc1F (stereo not given) was read as Ins promoter up 0.86, Lmaj promast 1, KCC2 mod 0.12, WT yeast gro inh 20 and ROMK primary 1.4.
Fc1ccc(C2c3cccn3CCN2C(=S)Nc2cccc(Br)c2)cc1 (stereo not given) was read as Ins promoter up -0.77, Lmaj promast 41, Insulin prom inh 8, KCC2 mod 0.21, WT yeast gro inh 86* and ROMK primary -0.14.
Screening O=C(CCN1CCCC1Cc1ccccc1)c1ccc2c(c1)OCCO2 (stereo not given) returned Ins promoter up -0.21, Lmaj promast 100*, Insulin prom inh 18, KCC2 mod -0.095, WT yeast gro inh -2 and ROMK primary -0.94.
For CC1CN(c2nc3ccccc3nc2C(C#N)C(=O)OC2CCCCC2)CC(C)O1 (stereo not given) the results were Ins promoter up -0.24, Lmaj promast 64*, Insulin prom inh 29, KCC2 mod -0.27 and WT yeast gro inh 60*.
Cn1c(=N)n(CC(=O)c2cccs2)c2ccccc21 was read as Ins promoter up 0.08, Lmaj promast -5, Insulin prom inh -16, KCC2 mod 0.38 and WT yeast gro inh 11.
`OCCNc1nc2ccccc2n1-c1ccccc1` gave Ins promoter up -0.36, Lmaj promast -1, Insulin prom inh -293, KCC2 mod -0.48 and WT yeast gro inh 12.
Screening Cc1onc(-c2ccccc2Cl)c1C(=O)Nc1nnc(-c2ccc(Br)cc2)s1 returned Ins promoter up 2.4, Lmaj promast 3, KCC2 mod 0.2 and WT yeast gro inh 68*.
Screening Cc1cc(/C=N/NC(=O)C(O)(c2ccccc2)c2ccccc2)c(C)n1-c1cccc(C(=O)O)c1 returned Ins promoter up 1.1 and KCC2 mod 1.1.
For N#CC1=C(N)C2=CCCC[C@H]2[C@H](c2ccc(Br)cc2)C1(C#N)C#N the results were Ins promoter up -0.31, Lmaj promast 78*, Insulin prom inh 13, KCC2 mod -0.89 and WT yeast gro inh 68*.
Screening Cc1csc(SCC(=O)c2cc(C)n(Cc3cccs3)c2C)n1 returned Ins promoter up -1.7, Lmaj promast 56*, Insulin prom inh 3, WT yeast gro inh 5 and ROMK primary -0.44.

Bioassay records from PubChem BioAssay.
